A3G deaminase – APOBEC3G DNA deaminase inhibitors, primary screen, biochemical, fluorescence, single-stranded DNA substrate, uHTS. 330,000 compounds, 0.28% hits. DNA dC->dU-editing enzyme APOBEC-3G (Homo sapiens), Q9HC16. recombinant A3G, ssDNA deamination FAM/TAMRA fluorescence. inhibition, % at 20 µM;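 active = inhibition of at least 40% at 20 µM, with no more than 30% in the related APOBEC3A deaminase screen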;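 note: plate controls were DMSO wells with A3G for no effect and wells lacking A3G enzyme for full effect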
PHOSPHO1 inh – PubChem AID 1565 | Phosphoethanolamine/phosphocholine phosphatase (Homo sapiens), Q8TCT1 | 290,000 compounds, 1.1% hits | inhibition, % at 13.3 µM | recombinant PHOSPHO1, absorbance phosphatase assay; in the data active = inhibition above about 60%
Target sequence (Q8TCT1 whole entry, looked up): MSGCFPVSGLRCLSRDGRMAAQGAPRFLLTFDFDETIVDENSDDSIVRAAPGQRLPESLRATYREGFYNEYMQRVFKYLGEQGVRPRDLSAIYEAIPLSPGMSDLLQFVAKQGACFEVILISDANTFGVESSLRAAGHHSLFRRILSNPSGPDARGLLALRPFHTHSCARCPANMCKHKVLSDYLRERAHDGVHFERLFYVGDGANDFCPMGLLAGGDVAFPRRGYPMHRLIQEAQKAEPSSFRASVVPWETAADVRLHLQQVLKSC
rCAG RNA binder – binders of r(CAG) RNA repeats, primary screen, biochemical, fluorescence; r(CAG) RNA repeat, TO-PRO-1 dye displacement fluorescence; inhibition, % at 3 µM; 370,000 compounds, 1.3% hits; AID 651821, 2012;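 active = inhibition above the plate cutoff, the mean of all test compounds on that plate plus 3 SD, cut at about 35% in these data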;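 note: 0% = DMSO alone and 100% = 100 µM mitoxantrone as full dye displacement; higher means more dye released from RNA so lower well fluorescence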
aDG glyco act – activators of alpha-DG glycosylation, primary screen, uHTS, Pro5-aDG cells, AlphaScreen; activation, % at 10 µM; AID 624168, 2012; 360,000 compounds, 0.22% hits; alpha-DG glycosylation AlphaScreen (IIH6); 0% Pro5, 100% B10-LARGE cell signal;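 active = activation of at least 8% versus controls, or a plate z-score of at least 8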;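 note: Pro5 are CHO cells carrying HIG-tagged alpha-DG that lacks glycosylation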
ALR inh – inhibitors of human ALR sulfhydryl oxidase, primary screen, biochemical, H2O2 detection, HRP-luminol luminescence, single point | purified ALR, DTT oxidation | inhibition, % (concentration not given with the values) | 290,000 compounds, 3.8% hits;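 active = mean replicate inhibition above about 79%, with every replicate also reaching it, limit read from the data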
A3A deaminase – APOBEC3A ssDNA deaminase inhibitors, primary screen, selectivity assay for APOBEC3G inhibitor project, biochemical, FAM/TAMRA oligo cleavage fluorescence | DNA dC->dU-editing enzyme APOBEC-3A (Homo sapiens), P31941 | inhibition, % at 20 µM | 330,000 compounds, 0.41% hits | recombinant A3A, FAM/TAMRA ssDNA deamination fluorescence;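 active = at least 40% inhibition at 20 µM here, with at most 30% in a related deaminase screen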;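 note: plate controls were A3A with DMSO for no effect and wells lacking A3A enzyme for full effect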
Target sequence (P31941 whole entry, looked up): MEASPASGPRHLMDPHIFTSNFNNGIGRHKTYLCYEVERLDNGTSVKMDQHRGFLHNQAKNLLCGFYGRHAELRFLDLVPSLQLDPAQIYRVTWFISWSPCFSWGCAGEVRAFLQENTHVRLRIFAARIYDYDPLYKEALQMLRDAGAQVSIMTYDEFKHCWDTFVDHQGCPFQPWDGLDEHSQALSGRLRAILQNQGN
Active calls of the source: *; / = no result given. This is a sample that favours compounds with a hit; in the whole collection about 5.4% have one here.

SMILES | A3G deaminase | PHOSPHO1 inh | rCAG RNA binder | aDG glyco act | ALR inh | A3A deaminase
CCn1c(Cc2ccccc2)nnc1SCC(=O)Nc1ccc(N)cc1 | 7 | 26 | 0 | 0 | 87* | 4
CCC(=O)Nc1ccc(C(=O)CSc2nnc(-c3ccc(O)cc3)n2CC2CCCO2)cc1OC (centres undefined) | -3 | 30 | -2 | 0 | 82* | 0
COc1ccc(S[C@]2(C(=O)N3CCOCC3)CC(=O)N(c3ccc(OC)cc3)[C@@H]2c2ccc(OC)cc2)cc1 | / | / | 6 | / | / | /
O=C(c1cc2ccccc2o1)N1CCN=C1SCc1cccc(F)c1 | -3 | -9 | 0 | 0 | -42 | -2
NC(=O)N1CCC2(CC1)NC(=O)N(c1ccccc1)N2 | -5 | -32 | 2 | 0 | -16 | -1
COc1ccc(-c2csc(NC(=O)[C@H](C)N3C(=O)C4CC=CCC4C3=O)n2)cc1OC (some centres undefined) | -2 | / | 5 | 0 | 91* | 0
COC(=O)C1C(O)=C(C=Nc2ccccc2)C(=O)CC1(C)C (centres undefined) | -11 | 30 | -5 | 0 | 100* | -5
CCOC(=O)c1cnc(SCC(=O)c2ccccc2)nc1N | -4 | 102* | -3 | 0 | -6 | -3
CCN(CC)c1ccc(CNc2nc3ccccc3n2C)cc1 | -6 | 46 | -1 | 0 | 98* | -7
O=C(CCc1nc(-c2ccccc2F)no1)NCCc1ccccc1F | / | / | 1 | / | / | /
COC(=O)C1CN(Cc2ccc(F)cc2)CCS(=O)(=O)N1Cc1cn(CCOC(C)=O)nn1 (centres undefined) | / | / | -1 | / | / | /
COC(=O)c1cc(S(=O)(=O)N2CCCN(C(C)=O)CC2)cn1C | / | / | 2 | / | / | /
Cc1cc(C)n(CCC(=O)N/N=C/c2ccc(O)cc2)n1 | -5 | 7 | 1 | 0 | 99* | 0
O=C(Nc1cccc(C(=O)O)c1)/C(=C/c1ccccc1)NC(=O)c1cccc(Br)c1 | 1 | / | 19 | 0 | -6 | 2
Brc1ccccc1OCCCOc1cccc2cccnc12 | -4 | 3 | -2 | 0 | -3 | -5
Cc1cc(C)cc(NC(=O)CSc2nc(=O)n(CCCN3CCOCC3)c3c2CCCC3)c1 | -8 | / | -6 | 0 | 96* | -2
Cc1ccccc1OCC(=O)Nc1nnc(-c2ccncc2)s1 | -2 | 57 | 5 | 0 | 87* | -1
O=C(Nc1ccccc1C(F)(F)F)OC1CCC12CCC(c1ccccc1)CC2 (centres undefined) | / | / | 4 | / | / | /
CCCCNC(=O)CC1N=C2c3ccccc3N=C(SCC(=O)Nc3ccc(OC)cc3)N2C1=O (centres undefined) | -4 | 18 | 3 | 0 | 96* | -5
CC(=O)OCC(COC(C)=O)(CN1C(=O)c2ccccc2C1=O)CN1C(=O)c2ccccc2C1=O | / | / | 4 | / | / | /
Nc1[nH]c(C(=O)c2ccc(Br)cc2)c(-c2ccncc2)c1C(=O)NCCc1c[nH]c2ccccc12 | / | / | 9 | / | / | /
CNC(=O)c1sc(N2N=C3/C(=C/c4ccccc4)CCCC3C2c2ccccc2)nc1C (centres undefined) | -5 | 22 | / | 2 | 99* | -2
CCOc1ccc(S(=O)(=O)Nc2ccc(O)c(Sc3ncn[nH]3)c2)cc1 | -7 | -17 | 9 | 0 | 99* | -4
O=C(NCCSc1c[nH]c2ccccc12)C1CC1 | 1 | -2 | 1 | 0 | 98* | -3
CN(C)c1ccc(CN(C(=O)/C=C/c2ccco2)C2CCS(=O)(=O)C2)cc1 (centres undefined) | -4 | 28 | -4 | 0 | 86* | -1
SMILES | A3G deaminase | PHOSPHO1 inh | rCAG RNA binder | aDG glyco act | ALR inh | A3A deaminase
CC1(C)Cc2c(c(-c3ccccc3)nc3[nH][nH]c(=O)c23)CO1 | 19 | 14 | 4 | 0 | 99* | 0
O=C(Nc1ccc(F)cc1)OCCN1C(=O)CCC12CCC(c1ccccc1)CC2 (centres undefined) | / | / | 1 | / | / | /
N/C(=N\O)c1ccc(N2CCN(c3ncccc3C(F)(F)F)CC2)nc1 | -1 | 39 | -6 | 0 | 91* | 2
O=C1CSC(c2cccnc2)N1c1ccccc1 (centres undefined) | -5 | 25 | -2 | 0 | 96* | -1
Oc1ccc2ccc3[nH]cnc3c2c1 | -5 | 42 | 4 | 0 | 100* | 10
Cc1ccc(C2(C)NC(=O)N(CC(=O)Nc3ccccc3N3CCCC3)C2=O)cc1 (centres undefined) | 5 | / | / | 0 | 77* | -3
Cc1cc(NS(=O)(=O)c2ccc(NC(=S)NC(=O)c3cccnc3)cc2)no1 | -4 | 20 | 15 | 1 | 66 | -5
COC(=O)[C@]12C[C@H](CC(=O)N3CCCCC3)C(=O)N(Cc3cccc4ccccc34)C1=C[C@H](C(C)C)O[C@@H]2C1CC1 | / | / | 1 | / | / | /
COC(=O)[C@]12C[C@H](CC(=O)NCc3cccs3)C(=O)N(Cc3ccco3)C1=C[C@H](C(C)(C)C)O[C@@H]2C | / | / | 2 | / | / | /
S=c1[nH]nc(COc2ccc(Cl)cc2)n1-c1ccc(Cl)cc1 | -3 | -111 | 26 | 0 | 85* | 2
O=C(NCc1ccc2c(c1)OCO2)C1CC(=O)N(C2CCCCCCC2)C1 (centres undefined) | -1 | 48 | -4 | 0 | -9 | 1
CC(=O)c1ccccc1NS(=O)(=O)c1cccc2nonc12 | 2 | 12 | 0 | 0 | 11 | 1
CCCN(CC1CC1)C(=O)CSc1nnc(-c2ccncc2)n1-c1ccc(OC)cc1 | / | / | -2 | / | / | /
COC(=O)C1=C(C)N(Cc2ccccc2C(F)(F)F)C(=NCc2ccc(C(F)(F)F)cc2)NC1c1cccc(F)c1 (centres undefined) | / | / | 4 | / | / | /
CC(C)CSc1ncccc1-c1nc2ccccc2[nH]1 | / | / | 1 | / | / | /
COc1ccc(CNc2ccc(N3CCOCC3)cc2)cc1 | -3 | -6 | 0 | 0 | 99* | -8
Brc1ccc2nc(-c3ccc(CN4CCC(c5nc6ccccc6[nH]5)CC4)cc3)c(-c3ccccc3)nc2c1 | / | / | 14 | / | / | /
Cc1ccn2c(NC3CCCC3)c(-c3ccncc3)nc2c1 | -3 | -7 | -10 | 0 | 98* | 3
CCn1c(SCC(=O)c2ccccc2)nc2sc3c(c2c1=O)CCN(C)C3 | 1 | 16 | 7 | 0 | 99* | 2
COC(=O)c1cc(S(=O)(=O)N(C)c2ccc(C)c(C)c2)c[nH]1 | -2 | 23 | -3 | 0 | -10 | -1
Cc1ccccc1NCC(=O)N/N=C\c1ccc2c(c1)OCO2 | 2 | 12 | 2 | 0 | 94* | 1

Screens deposited in PubChem BioAssay by several laboratories.
